In the library only some 10% were active in any assay of this set; here they are far more common.
Six1-Eya2 blk: Six1/Eya2 interaction inhibition. AlphaScreen GST-Six1/His-Eya2 binding, biochemical; hits give low values. AID 651725. 360,000 tested, 0.56% active. activity change, % (no concentration beside the values); in the data active means activity change below about -65%; inconclusive means mostly about -30% to -63%; further: on the % scale 0 is the no-effect control and ±100 the full control effect
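Homogeneous AlphaScreen proximity assay pairing GST-Six1 with His-tagged Eya2 (added as 5X mix: 250 nM and 500 nM) in 50 mM Tris pH 8.0, 300 mM NaCl, 1 mM TCEP. Glutathione donor and nickel acceptor beads; 1 h, 37 °C, dark.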
G9a block: blocks human histone lysine methyltransferase G9a; Potency, µM (top dose mostly 102 µM), for inactives: at the highest dose activity, negative = inhibition, hits mostly inhibitors; G9a H3K9 monomethylation, AlphaScreen, 2 h; 350,000 tested, 8.8% active; further: potency means the concentration at half of the fitted maximal effect; on the % scale 0 is the no-effect control and ±100 the full control effect; nearly all actives have a fitted effect of over 75% in size
Target sequence (Q96KQ7 913-1193 limits assumed): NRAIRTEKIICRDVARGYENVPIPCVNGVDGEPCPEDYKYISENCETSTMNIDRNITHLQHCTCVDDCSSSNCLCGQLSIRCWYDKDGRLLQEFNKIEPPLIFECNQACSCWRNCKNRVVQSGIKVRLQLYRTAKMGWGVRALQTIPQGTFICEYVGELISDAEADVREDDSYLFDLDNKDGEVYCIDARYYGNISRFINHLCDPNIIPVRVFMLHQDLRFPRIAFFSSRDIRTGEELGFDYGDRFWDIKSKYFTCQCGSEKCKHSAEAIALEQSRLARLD
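Readings reflect AlphaScreen signal from monomethyl-H3K9 antibody detection. HMT at 20 nM; substrate b-H3K9 500 nM; cofactor SAM 20 uM; 2 h RT reaction; compounds tested as titrations in qHTS with 15 min preincubation.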
HP1b binding inh: inhibitors of HP1-beta chromodomain binding to methylated histone tails | P83916 | AlphaScreen HP1-beta / biotin-H3K9me3 peptide binding | Potency, µM (titrated, usually from 114 µM), inactives show top-dose activity change, negative = inhibition, actives largely listed as inhibitors | 390,000 tested, 0.56% active | AID 540317; further: potency means the concentration at half of the fitted maximal effect; nearly all actives have a fitted effect of over 70% in size
Target sequence (P83916 whole entry, looked up): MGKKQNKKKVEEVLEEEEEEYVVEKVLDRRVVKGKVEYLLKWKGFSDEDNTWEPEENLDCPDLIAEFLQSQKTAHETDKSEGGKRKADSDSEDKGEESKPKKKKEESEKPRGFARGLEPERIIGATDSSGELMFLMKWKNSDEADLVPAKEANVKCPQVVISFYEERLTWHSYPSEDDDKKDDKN
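AlphaScreen: HP1-beta (50 nM) preformed 30 min with biotin-H3(1-18)K9me3 peptide (50 nM) in PBS pH 7.4, 0.01% Tween-20. Compound added for 30 min at RT, then streptavidin donor/nickel chelate acceptor beads (10 ug/mL) for 30 min.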
JMJD2A Tudor: blocks the human JMJD2A Tudor domain | AlphaScreen JMJD2A-Tudor / H3K4me3 peptide binding | Potency, µM (doses to about 114 µM), inactives show top-dose activity change, negative = inhibition, usual class: inhibitors | 390,000 tested, 4.4% active | O75164; further: potency means the concentration at half of the fitted maximal effect; on the % scale 0 is the no-effect control and ±100 the full control effect; nearly all actives have a fitted effect of over 50% in size
BAZ2B block: BAZ2B (human) inhibition; AlphaScreen BAZ2B-H3K14Ac peptide displacement; Potency, µM (titrated, usually from 114 µM), without a hit: top-dose activity change, negative = inhibition, hits mostly inhibitors; 360,000 tested, 4.4% active; AID 504333; further: potency means the concentration at half of the fitted maximal effect; on the % scale 0 is the no-effect control and ±100 the full control effect; nearly all actives have a fitted effect of over 60% in size
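Complex of BAZ2B and biotin-H3K14Ac (50 nM apiece) forms over 30 min at RT, then faces library compounds up to 110 uM for another 30 min; AlphaScreen beads added, 20 min dark incubation, luminescence read.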
CtBP-E1A blk: CtBP/E1A binding inhibition. 340,000 tested, 0.49% active. activity change, % (test concentration not listed). AID 651724. AlphaScreen GST-E1A/His-CtBP binding, 1536-well; hits give low values; in the data active means activity change below about -65%; inconclusive means mostly about -30% to -63%; further: on the % scale 0 is the no-effect control and ±100 the full control effect
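Steps: dispense buffer (Tris pH 8.0, NaCl 300 mM, TCEP 1 mM, BSA, Tween 20); add 5X protein mix (GST-E1A, His-CtBP, 125 nM each); pin 23 nL compound; 2 h at 37 °C, dark; add 5X beads (50 ug/mL); 1 h; read.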
Starred values were filed as active, the others as inactive; ! = not active in a repeat; [ ] = another dose, or the depositor's remark. Unless noted, the call rests on the fitted dose curve; in most records, active means well fitted inhibition curve with a large enough effect; inconclusive means small, poorly fitted or top-dose-only effect; inactive means no such curve, though single readings can be large or run the other way.

N#Cc1ccc(OCC(=O)Nc2ccccc2NS(=O)(=O)c2cccs2)cc1 was read as Six1-Eya2 blk -5, G9a block inconclusive, HP1b binding inh 28%, JMJD2A Tudor -21%, BAZ2B block -6% and CtBP-E1A blk -3.
Screening CCCc1cc(=O)[nH]c(Nc2ccc(N3CCCCC3)cc2)n1 returned Six1-Eya2 blk -28, G9a block 8.9µM*, HP1b binding inh inconclusive, JMJD2A Tudor 50µM*, BAZ2B block 50µM* and CtBP-E1A blk -14.
O=C(CCC(=O)N/N=C/c1cc(Cl)cc(Cl)c1O)NCc1ccccc1 was read as Six1-Eya2 blk inconclusive, HP1b binding inh -2%, JMJD2A Tudor 28µM*, BAZ2B block 5% and CtBP-E1A blk -29.
For CC(C)CNC(=O)CSc1nc2scc(-c3ccccc3)c2c(=O)[nH]1 the results were Six1-Eya2 blk -9, G9a block 11µM*, HP1b binding inh 18%, JMJD2A Tudor -17%, BAZ2B block -24% and CtBP-E1A blk -5.
Screening COc1ccc(S(=O)(=O)N(CCc2ccccc2)CC(=O)Nc2cccc(OC)c2)cc1 returned G9a block 41%[59 µM], HP1b binding inh 64%, JMJD2A Tudor -4% and BAZ2B block 31%.
Screening CC(=O)C1=C(C)NC(SCc2ccc(C#N)cc2)=C(C#N)C1c1ccco1 (stereo not drawn) returned Six1-Eya2 blk -5, G9a block inconclusive, HP1b binding inh 34%, JMJD2A Tudor 20µM*, BAZ2B block -33% and CtBP-E1A blk -6.
Cc1cc(NS(=O)(=O)c2ccc(NC(=S)NC(=O)c3cccc(S(=O)(=O)N(C)C)c3)cc2)no1 was read as Six1-Eya2 blk -10, G9a block 35µM*, HP1b binding inh 0%, JMJD2A Tudor -9%, BAZ2B block -18% and CtBP-E1A blk -9.
`NS(=O)(=O)c1ccc(Nc2nc(-c3ccc(F)cc3)cs2)cc1` gave Six1-Eya2 blk -11, G9a block inconclusive, HP1b binding inh 16%, JMJD2A Tudor -26%, BAZ2B block -36% and CtBP-E1A blk -1.
COc1ccc(N2CCN(C(=O)CSc3nc(C)cs3)CC2)cc1 was read as Six1-Eya2 blk 0, G9a block 45µM*, HP1b binding inh 9%, JMJD2A Tudor -27%, BAZ2B block -7% and CtBP-E1A blk -7.
Cc1nn(-c2ccccc2)c2c1cc1c(=O)[nH]c(=O)nc-1n2-c1cccc(Cl)c1 was read as G9a block inconclusive, HP1b binding inh 9% and JMJD2A Tudor -28%.
Screening Cc1cccc(N/N=C/c2ccncc2)c1 returned Six1-Eya2 blk -14, G9a block 50µM*, HP1b binding inh -9%, JMJD2A Tudor inconclusive, BAZ2B block -39% and CtBP-E1A blk 0.
COC(=O)c1nc(NC(C)=O)n[nH]1 was read as G9a block 16µM* and BAZ2B block 4%.
For CC1CCc2nn(CC(=O)Nc3ccccc3Cl)cc2C1 (stereo not drawn) the results were G9a block 6%[59 µM], HP1b binding inh 28%, JMJD2A Tudor 4% and BAZ2B block -2%.
Nc1ccc(S(=O)(=O)Nc2ccccn2)cc1 was read as Six1-Eya2 blk 5, G9a block 25µM*!, HP1b binding inh 23%, JMJD2A Tudor -4%, BAZ2B block 20% and CtBP-E1A blk 6.
Screening NC(Cc1ccc2nsnc2c1)C(=O)O (stereo not drawn) returned Six1-Eya2 blk 2, HP1b binding inh -9%, JMJD2A Tudor 2.2µM* and CtBP-E1A blk -9.
Screening CC(C)Oc1ccc(C(=O)NC(Cc2c[nH]c3ccccc23)C(=O)NN)cc1 (stereo not drawn) returned Six1-Eya2 blk -3, HP1b binding inh 38%, JMJD2A Tudor -26% and BAZ2B block -17%.
`S=c1nc(-c2ccccc2)[nH]n1-c1ccccc1` gave Six1-Eya2 blk -8, G9a block inconclusive, HP1b binding inh inconclusive, JMJD2A Tudor 22µM*, BAZ2B block -37% and CtBP-E1A blk -7.
For COc1ccc(C)cc1-n1c(-c2ccncc2)n[nH]c1=S the results were Six1-Eya2 blk 5, G9a block inconclusive, HP1b binding inh 41%, JMJD2A Tudor 20µM*, BAZ2B block 1% and CtBP-E1A blk 2.
Cc1ccc(C(=O)c2oc3ccccc3c2NC(=O)c2nc(S(C)(=O)=O)ncc2Cl)cc1F was read as G9a block -1%[59 µM], HP1b binding inh 15%, JMJD2A Tudor -20% and BAZ2B block -2%.
For CCc1nnc(NC(=O)c2ccc(S(=O)(=O)N(CC(C)C)CC(C)C)cc2)o1 the results were Six1-Eya2 blk -13, G9a block -30%[59 µM], HP1b binding inh 40%, JMJD2A Tudor -8%, BAZ2B block -5% and CtBP-E1A blk -23.
For CC[n+]1cc(-c2ccccc2)nc(N2CCOCC2)n1 the results were Six1-Eya2 blk 4, G9a block 10µM*, HP1b binding inh 6%, JMJD2A Tudor 32µM*, BAZ2B block -5% and CtBP-E1A blk 18.
For COc1ccc(-n2c(C)cc(C(=O)CSc3ccc(NC(C)=O)cc3)c2C)cc1 the results were Six1-Eya2 blk -18, G9a block inconclusive, HP1b binding inh inconclusive, JMJD2A Tudor inconclusive, BAZ2B block 45µM* and CtBP-E1A blk -14.
`Cc1ccc(-n2c(Cc3ccccc3)n[nH]c2=S)c(C)c1` gave Six1-Eya2 blk 7, G9a block inconclusive, HP1b binding inh 3%, JMJD2A Tudor 18µM*, BAZ2B block -29% and CtBP-E1A blk -21.
Screening CCCCn1c(C)csc1=Nc1cccnc1 returned Six1-Eya2 blk -5, G9a block inconclusive, HP1b binding inh -15%, JMJD2A Tudor -33%, BAZ2B block inconclusive and CtBP-E1A blk -18.
COc1cccc(-c2nnc(SCC(=O)N3CCCC3=O)n2-c2ccccc2)c1 was read as Six1-Eya2 blk -1, G9a block inconclusive, HP1b binding inh 25%, JMJD2A Tudor -19%, BAZ2B block -2% and CtBP-E1A blk 7.
For CCCCCCCCCCCCCCCCC(C(=O)O)C(O)(CC(=O)O)C(=O)O (stereo not drawn) the results were G9a block -40%[12.7 µM].
For CCC1Nc2ncnc(N3CCN(c4ccccc4)CC3)c2N(Cc2ccc(C)cc2)C1=O (stereo not drawn) the results were Six1-Eya2 blk -17, G9a block inconclusive, HP1b binding inh -3%, JMJD2A Tudor 56µM*, BAZ2B block inconclusive and CtBP-E1A blk -14.

Screening results as filed in PubChem.
